Experimental data reported in PubChem BioAssay (NCATS).
Results filed as inconclusive are left out. Activity calls are given as the source filed them. The call rests on the fitted dose curve; in most records, active means well fitted inhibition curve with a large enough effect; inconclusive means small, poorly fitted or top-dose-only effect; inactive means flat fitted curve, though single readings scatter.

How the values were obtained:
Assay in all cases: qHTS profiling for inhibitors of Plasmodium falciparum proliferation (AID 504749); further: nearly all actives have a fitted effect of over 60% in size
Details in all cases: P. falciparum in erythrocytes, SYBR Green DNA, 72 h; series mostly up to 28.7 µM
PC26 = system: PC26
Summary of the method: (§1)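 Fluorescence of SYBR Green-bound parasite DNA, read at 485/535 nm, served as the growth measure. Infected erythrocytes were cultured with compound 72 h; artemisinin (0.29 uM) and DMSO wells defined the normalization range.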

PC49 = system: PC49
Summary of the method: as §1

SC27B = system: SC27B
Summary of the method: as §1

TAB109 = system: TAB109
Summary of the method: as §1

TAB113 = system: TAB113
Summary of the method: as §1

TAB165 = system: TAB165
Summary of the method: as §1

W2 = system: W2
Summary of the method: as §1

Measured: Potency

C=CCN1CCC23c4c5ccc(O)c4O[C@H]2C(=O)CC[C@@]3(O)C1C5 (some centres undefined)
inactive: all assays above

O=S(=O)(O)c1cc(O)ccc1O
inactive: all assays above

c1ccc2sc(SNC3CCCCC3)nc2c1
not listed: W2
inactive: all other assays above

CNC(=O)OCC[N+](C)(C)C
inactive: all assays above

O=C1CN=C(c2ccccc2)c2cc(Cl)ccc2N1CC1CC1
not listed: W2
inactive: all other assays above

C[N+]1(C)C2CCC1CC(OC(=O)c1c[nH]c3ccccc13)C2 (centres undefined)
inactive: all assays above

CCC1(C)CC(=O)NC(=O)C1
inactive: all assays above

CC(=O)OO
inactive: all assays above

CCCCCCCCCC(=O)O[C@H]1CC[C@H]2[C@@H]3CCC4=CC(=O)CC[C@]4(C)[C@H]3CC[C@]12C
not listed: W2
inactive: all other assays above

CC(Cc1ccccc1)NC=O (centres undefined)
inactive: all assays above

C[C@]12CCC(=O)C[C@@H]1CC[C@@H]1[C@@H]2CC[C@]2(C)[C@@H](O)CC[C@@H]12
inactive: all assays above
